# Screening results as filed in PubChem.
# Most compounds without a hit are left out; they make up all but 1.9% or so of the library.
# PfHsp40 rescue – rescue of yeast from PfHsp40 toxicity, primary screen, S. cerevisiae, ATP luminescence; S. cerevisiae expressing PfHsp40, growth rescue; hit rate 0.68% among 340,000; AID 504582, 2011; growth rescue, % at 12.5 µM; in the data active = growth rescue above about 28%, passing the limit was not always enough;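 also: yeast W303a lacking pdr1 and pdr3 grown in galactose medium; growth measured after three days at 30 °C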
# RecA intein inh – Mtb RecA intein splicing inhibitors, primary screen, biochemical, fluorescence, HTS. cell-free RecA intein splicing. inhibition, % (concentration not given with the values). AID 2221, 2009. hit rate 0.75% among 290,000; in the data active = inhibition above about 30%;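 also: 0% = vehicle wells and 100% = reference inhibitor control wells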
# Target sequence (P9WHJ3 whole entry, looked up): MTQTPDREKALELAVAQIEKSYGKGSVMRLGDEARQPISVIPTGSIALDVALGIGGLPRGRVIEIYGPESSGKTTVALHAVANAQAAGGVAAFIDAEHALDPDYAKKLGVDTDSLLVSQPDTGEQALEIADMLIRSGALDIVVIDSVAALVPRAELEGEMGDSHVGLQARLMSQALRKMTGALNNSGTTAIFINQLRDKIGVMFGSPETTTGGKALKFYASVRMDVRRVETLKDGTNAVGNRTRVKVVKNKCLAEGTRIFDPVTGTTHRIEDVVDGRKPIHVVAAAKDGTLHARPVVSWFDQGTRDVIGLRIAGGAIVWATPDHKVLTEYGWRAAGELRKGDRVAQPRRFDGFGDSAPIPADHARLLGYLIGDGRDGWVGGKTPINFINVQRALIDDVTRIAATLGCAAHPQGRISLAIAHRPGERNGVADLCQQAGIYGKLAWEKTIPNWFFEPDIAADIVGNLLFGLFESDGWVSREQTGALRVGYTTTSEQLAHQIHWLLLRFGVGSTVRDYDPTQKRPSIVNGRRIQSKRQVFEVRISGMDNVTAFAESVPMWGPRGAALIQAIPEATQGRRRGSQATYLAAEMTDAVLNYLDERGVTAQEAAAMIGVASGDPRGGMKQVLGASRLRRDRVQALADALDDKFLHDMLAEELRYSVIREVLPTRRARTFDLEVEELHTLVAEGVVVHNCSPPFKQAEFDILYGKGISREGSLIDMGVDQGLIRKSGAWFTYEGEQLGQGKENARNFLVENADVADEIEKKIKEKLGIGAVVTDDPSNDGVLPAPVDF
# PrP UTR inh – inhibition of PrP 5' UTR reporter expression; cell-based PrP 5' UTR mRNA reporter, plate reader; inhibition, % (test concentration not listed); hit rate 0.35% among 340,000; in the data active = inhibition above about 52%; also: 0 = median of the neutral control wells
# SSB-PriA inh – inhibitors of Klebsiella pneumoniae PriA binding to SSB C-terminal tail, primary screen, biochemical, AlphaScreen; hit rate 0.6% among 430,000; inhibition, % at 33 µM; AlphaScreen SSBct-PriA binding, biotinylated peptide; in the data active = inhibition mostly above about 37%, no sharp cut-off; inactive = mostly below about 20%;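 also: plate controls were negative control peptide for no effect and reference peptide for full effect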
# BJeLR viability – MLPCN primary cell-based screen for lethality selective to Ras in HRASV12 cells | BJeLR (HRASV12) viability, CellTiter-Glo ATP luminescence, 48 h | inhibition, % (concentration not given with the values) | hit rate 0.17% among 300,000 | AID 1554, 2009; in the data active = inhibition above about 50%
# PrPC TRFRET – inhibitors of human cell surface prion protein PrPC, primary screen, cell-based, TR-FRET | Major prion protein (Homo sapiens), P04156 | TR-FRET read-out | inhibition, % at 13.8 µM | hit rate 0.43% among 370,000; in the data active = inhibition above about 24%; also: 0% = median of the test wells and 100% = reference compound wells
# PrPC TRFRET cf – confirmation of inhibitors of cell surface human prion protein, confirmation, cell-based, TR-FRET. shares compounds with PrPC TRFRET. cell surface PrPC level. inhibition, % at 13.8 µM. hit rate 65% among 1,500. AID 743200, 2013; in the data active = inhibition above about 25%
# LD9 tox – cytotoxicity in LD9 cells, cytotoxicity control for cell surface PrPc inhibitor project, cell-based, luminescence, high throughput; inhibition, % at 13.8 µM; hit rate 29% among 1,500; luminescence viability; shares compounds with PrPC TRFRET; in the data active = inhibition above about 9.5%
# Active calls of the source: *; ? = inconclusive; nt = no result shown.
SMILES,PfHsp40 rescue,RecA intein inh,PrP UTR inh,SSB-PriA inh,BJeLR viability,PrPC TRFRET,PrPC TRFRET cf,LD9 tox
CCCN(CCC)CCCNC(=O)C1c2cc(OC)c(OC)cc2C(=O)N(C)C1c1cccs1 (stereo unspecified),1,0,3,-7,4,-2,nt,nt
c1ccc(-c2nc3ccccc3nc2-c2ccccn2)nc1,1,1,-3,-6,-2,-15,nt,nt
Cc1ccc(-c2cnc(-c3ccncc3)o2)cc1,1,-9,-41,-10,4,1,nt,nt
CC(=O)c1cccc(NC(=O)C2CCN(c3cc(-n4cncn4)ncn3)CC2)c1,nt,nt,nt,-4,nt,nt,nt,nt
CC(O)CC(=O)OC[C@]12CC[C@H]3[C@@](C)(CC[C@H]4C(C)(C)CCC[C@]34C)[C@@H]1CC(C1=CC(=O)OC1O)O2 (stereo partly specified),nt,nt,nt,nt,nt,34*,26*,64*
Nc1c2c3c(sc2nc(=O)n1N)CCCC3,-1,nt,-33,-3,6,-1,nt,nt
COc1ccc(N(C(=O)COc2ccc(Cl)cc2)C2C=CS(=O)(=O)C2)cc1 (stereo unspecified),nt,nt,nt,0,nt,nt,nt,nt
NC(=O)C1CCN(C(=O)c2ccc3nc(-c4ccccc4)c(-c4ccccc4)nc3c2)CC1,0,0,-7,-5,1,47*,53*,-2
CCN(CC)S(=O)(=O)c1ccc(C(=O)NCc2ccc3c(c2)cc(C)n3C)cc1,0,0,-18,20,6,36*,2,-2
O=C(NCCOc1ccccc1)c1ccccc1Cl,-1,-3,-12,-3,2,4,nt,nt
COc1ccccc1CNC(=O)C1(c2cccs2)CCCC1,nt,nt,nt,-14,nt,nt,nt,nt
COc1ccc(-c2cncnc2-c2ccc(OC)cc2O)cc1,-2,-3,15,2,5,1,nt,nt
Cc1nc(SCC(=O)Nc2cc(C(N)=O)cc(C(N)=O)c2)c2c(C)c(C)sc2n1,2,1,-10,-8,9,85*,94*,2
Cn1c(=O)cc(OCCCC(=O)Nc2cc(C(F)(F)F)ccn2)c2ccccc21,nt,nt,nt,nt,nt,29*,42*,11*
COc1ccccc1NS(=O)(=O)c1cccc(NC(=O)Nc2ccc(Cl)cc2)c1,1,0,-12,-11,7,45*,19,0
O=C(c1ccc(Cl)c(Cl)c1)c1cc(-c2ccccn2)c(N2CCOCC2)s1,1,-46,-8,-53,2,41*,52*,5
Cc1cc(C)n(-c2cc(NC(=O)C3c4ccccc4Oc4ccccc43)ncn2)n1,nt,nt,nt,0,nt,nt,nt,nt
CCN(c1cccc(C(F)(F)F)c1)S(=O)(=O)c1ccc2c(c1)CCN2C(C)=O,0,0,-2,-20,-1,80*,18,-4
O=C(Nc1ccc([N+](=O)[O-])cc1)Nn1cnnc1,-2,3,-13,-4,13,37*,-1,1
O=C(c1ccc(Cl)s1)N1CCc2oncc2C1,nt,nt,nt,0,nt,nt,nt,nt
NNC(=O)C(=O)Nc1ccc(O)cc1,0,-2,-45,-11,-9,31*,-3,-6
Cc1c(O)c(CN2CCCCC2)cc2c3c(c(=O)oc12)CCC3,?,-376,-19,-7,-5,-4,nt,nt
O=S(=O)(NCC1CCN(C2CCCC2)CC1)c1ccccc1Cl,nt,nt,nt,-15,nt,nt,nt,nt
COc1ccc(S(=O)(=O)n2nc(-c3cc(OC)c(OC)c(OC)c3)cc2N)cc1OC,-1,nt,-16,-12,nt,7,nt,nt
CCn1c(NCc2ccccc2)nc2ccccc21,nt,nt,nt,-15,nt,nt,nt,nt
SMILES,PfHsp40 rescue,RecA intein inh,PrP UTR inh,SSB-PriA inh,BJeLR viability,PrPC TRFRET,PrPC TRFRET cf,LD9 tox
N#Cc1c(N2CCSCC2)nsc1-c1ccccc1Cl,3,1,-20,-16,6,27*,23,-7
CS(=O)(=O)c1nc(-c2ccc(F)cc2)cc(C(F)(F)F)n1,0,nt,-5,-22,-6,4,nt,nt
O=C(Nc1nc(-c2ccccn2)cs1)c1ccccc1-n1cnnn1,-1,nt,26,81*,15,28*,27*,20*
Cc1ccc(NC(=O)C(NC2CCCc3ccccc32)c2ccccc2)cc1Cl (stereo unspecified),1,10,-14,-43,4,10,nt,nt
Cc1cc(C)cc(NC(=S)NCc2ccc3c(c2)cc(C)n3C)c1,nt,nt,nt,60,nt,nt,nt,nt
CC(C)C(=O)Nc1sccc1C(N)=O,nt,nt,nt,9,nt,nt,nt,nt
O=C(/C=C/c1ccccc1F)c1ccc(F)cc1,nt,nt,nt,7,nt,nt,nt,nt
COc1cc(C(=O)Nc2ccc3c(c2)OCO3)ccc1-n1cnnn1,0,-4,5,0,0,45*,32*,-1
Brc1ccc2ncnc(NCc3ccco3)c2c1,1,6,-10,2,0,26*,32*,13*
Cc1ccccc1-c1n[nH]c(=S)o1,-2,3,-12,2,9,63*,72*,-3
COc1ccc(CC(=O)NC(c2ccccc2)c2ccc(C)cc2)c(OC)c1 (stereo unspecified),0,-4,-26,-4,3,30*,28*,-9
COc1ccc(C=NNC(=O)C(=O)C=C2NC3(CCCC3)Cc3ccccc32)cc1,nt,nt,nt,5,nt,nt,nt,nt
COc1ccc2c(C)c(CC(=O)N3C[C@H]4C[C@H](C3)c3cccc(=O)n3C4)c(=O)oc2c1C,nt,nt,nt,-5,nt,nt,nt,nt
COc1ccc(C(=O)N2CCN(c3ccc(-c4cccs4)nn3)CC2)c(OC)c1,nt,nt,nt,-10,nt,nt,nt,nt
CC(=O)OC1CCC2(C)C(CCC3C4CC=C(C(C)=O)C4(C)OC(=O)CC32)C1 (stereo unspecified),nt,nt,nt,nt,nt,72*,-16,91*
Cc1cc(C)n(-c2cc(NCCNS(=O)(=O)c3ccccc3Cl)ncn2)n1,nt,nt,nt,-17,nt,nt,nt,nt
CCCC(O)=C1C(=O)CCCC1=NCCc1ccc(OCC)c(OCC)c1,nt,nt,nt,-1,nt,nt,nt,nt
O=C(Cc1ccccc1)OCn1nnc2ccccc2c1=O,-1,-8,-18,-3,-7,37*,6,0
O=c1[nH]c(=O)n(Cc2ccco2)c2c1C(C(F)(F)F)(C(F)(F)F)N=C(CCc1ccccc1)N2,2,2,nt,-4,4,56*,72*,2
O=C(c1cc([N+](=O)[O-])ccc1Cl)N1CCN(c2ccccc2)CC1,0,0,-40,0,-1,-4,nt,nt
COc1ccc(-c2nc3ccc(Br)cn3c2Cc2cccc(F)c2)cc1OC,nt,nt,nt,nt,nt,36*,65*,-8
CCCN1C(=O)c2[nH]nc(-c3cc(Cl)c(C)cc3O)c2C1c1ccc(O)c(OC)c1 (stereo unspecified),1,19,-10,18,9,26*,10,-7
Cc1cc(C)c2nc(SCC(=O)NNC(=O)c3ccco3)c(C)cc2c1,0,4,-12,-8,nt,44*,45*,-2
